Here are results for seven molecules from PubChem BioAssay (Tox21).

Values without a mark were called inactive. Results filed as inconclusive are left out. The source made the active and inactive calls. Unless noted, calls come from the whole dose curve; as a rule, active = well fitted curve in the direction sought with a large enough effect in the repeat runs; inconclusive = weak or mixed curves; inactive = no such curve, though single readings can be large; an effect the other way counts as inactive or inconclusive.

Test [1] in a line: qHTS assay for small molecules that induce genotoxicity in human embryonic kidney cells expressing luciferase-tagged ATAD5 (AID 651632). Note: nearly all actives have a fitted effect of over 15% in size. Summed up:
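HEK293T cells carrying a luciferase reporter tagged to ATAD5 were exposed to compound or DMSO vehicle for 16 hr at 37C, 5% CO2. Amplite was added, and after 30 min at room temperature luciferase activity was read as a marker of ATAD5 induction.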

Test [2] is described as follows: qHTS assay for small molecules that induce genotoxicity in human embryonic kidney cells expressing luciferase-tagged ATAD5 - cell viability (AID 651634; calls by dose curve; note: nearly all actives have a fitted effect of over 25% in size; note: potency is the fitted concentration of half-maximal effect). The essentials: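 HEK293T cells expressing luciferase-tagged ATAD5 were exposed to compound or DMSO for 15.5 hr at 37C, 5% CO2. Viability was then read as live-cell protease activity by CellTiter-Fluor fluorescence after 30 min at 37C.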

Test [3] can be described thus: qHTS assay for small molecule disruptors of the mitochondrial membrane potential - cell viability (AID 720634; calls by dose curve;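 note: human HepG2 liver cancer cells; nearly all actives have a fitted effect of over 20% in size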). Summed up:
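HepG2 cells seeded overnight at 37 C, then exposed to compound or DMSO for 1 hr at 37 C, 5% CO2. m-MPI dye added, then CellTiter-Glo for 30 min at room temperature; viability read as ATP luminescence.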

Test [4] in a line: qHTS assay for small molecule disruptors of the mitochondrial membrane potential (AID 720635). Note: potency is the fitted concentration of half-maximal effect. Summed up:
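Mitochondrial membrane potential tracked with Mito-MPS dye, red aggregates (ex 540/em 590 nm) against green monomers (ex 490/em 535 nm). Compound treatment 1 hr at 37C, dye 30 min in HepG2.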

A short description of test [5]: qHTS assay to test for compound auto fluorescence at 590 nm (red) in HepG2 cells (AID 720674). The essentials: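 We screened compounds on adherent HepG2 cells, incubating them for an hour at 37 C in 5% CO2 before reading emission at 590 nm under 540 nm excitation; values reflect equivalence to Rose Bengal sodium fluorescence.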
The nature of test [6]: qHTS assay to test for compound auto fluorescence at 535 nm (green) in HepG2 cells (AID 720675).
Test [7] is described as follows: qHTS assay to test for compound auto fluorescence at 460 nm (blue) in HEK293 cells (AID 720678). The essentials:
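Blue read-out at excitation 405 nm and emission 460 nm follows overnight compound exposure of HEK293 cells at 37C in 5% CO2. Activity is given as auto fluorescence equivalency to triamterene.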

Test [8] can be described thus: qHTS assay to test for compound auto fluorescence at 590 nm (red) in HEK293 cells (AID 720679). The essentials: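 Red channel, Ex/Em 540/590nm; signal expressed as equivalency to Rose Bengal sodium. HEK293, 2,000 cells/well, 10% dialyzed FBS; 23 nL compound pinned after 4-5 hr attachment; overnight 37C/5% CO2 before reading.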
Test [9] in a line: qHTS assay to test for compound auto fluorescence at 535 nm (green) in HEK293 cells (AID 720680).
Test [10] in a line: qHTS assay to test for compound auto fluorescence at 460 nm (blue) in HEK293 cell free culture (AID 720681). The essentials:
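Blue fluorescence (Ex 405/Em 460 nm, triamterene-equivalent) was read immediately after pin transfer of compound or DMSO into medium (DMEM, 10% FBS) without cells.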

Test [11] in a line: qHTS assay to test for compound auto fluorescence at 590 nm (red) in HEK293 cell free culture (AID 720683). Summed up:
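Red-channel autofluorescence of compounds in culture medium (DMEM, 10% FBS), no cells, measured at 540/590 nm. Rose Bengal sodium is the reference fluorophore for equivalence.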

The nature of test [12]: qHTS assay to test for compound auto fluorescence at 590 nm (red) in HepG2 cell free culture (AID 720684). Summed up:
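Steps: dispense MEM/10% FBS medium, no cells; pin compound or DMSO vehicle; read red channel, Ex/Em 540/590 nm. Output given as Rose Bengal sodium equivalents.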

Test [13] in a line: qHTS assay to test for compound auto fluorescence at 460 nm (blue) in HepG2 cell free culture (AID 720685). The essentials: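 Compound (23 nL) or DMSO pinned into cell-free MEM with 10% FBS; blue fluorescence read at 405/460 nm excitation/emission, expressed as auto-fluorescence equivalency to triamterene.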
Test [14] in a line: qHTS assay to test for compound auto fluorescence at 535 nm (green) in HepG2 cell free culture (AID 720686).
Test [15] can be described thus: qHTS assay to test for compound auto fluorescence at 460 nm (blue) in HepG2 cells (AID 720687). Summed up:
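Blue-channel autofluorescence (Ex/Em 405/460 nm, triamterene-equivalent) was measured after 1 hr compound exposure at 37 C, 5% CO2. Cells were HepG2, plated overnight at 37 C in MEM plus 10% FBS.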

Test [16] addresses Glucocorticoid receptor (Homo sapiens) (UniProt P04150). Description: qHTS assay to identify small molecule agonists of the glucocorticoid receptor (GR) signaling pathway (AID 720691; active = well fitted activation curve with a large enough effect in the signal ratio in the repeat runs, not every such curve was filed as active; the % refers to the signal ratio). The settings on record: GR-bla HeLa, beta-lactamase reporter ratio, 18 h; activation: at 62.4 µM (top of the series). The essentials: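 GR-bla HeLa cells (beta-lactamase reporter under glucocorticoid response element) were plated 4 h at 37 C/5% CO2, given compounds in DMSO, and incubated 18 h at 37 C. LiveBLAzer B/G FRET substrate was added for 2 h at room temperature, then fluorescence intensity read.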

Test [17] shares this target. Description: qHTS assay to identify small molecule antagonists of the glucocorticoid receptor (GR) signaling pathway (AID 720692; active = well fitted inhibition curve with a large enough effect in the signal ratio in the repeat runs, not every such curve was filed as active; the % refers to the signal ratio). The essentials: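 GR-bla HeLa cells (beta-lactamase reporter under glucocorticoid response element) were pre-plated 4 h at 37 C, treated with compounds plus 5 nM dexamethasone (final) for 18 h, then read by LiveBLAzer B/G FRET fluorescence after 2 h.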

Test [18] is described as follows: qHTS assay for small molecule agonists of the p53 signaling pathway - cell viability (AID 651633; calls by dose curve; note: nearly all actives have a fitted effect of over 30% in size; note: potency is the fitted concentration of half-maximal effect). The essentials:
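Viability counter-read: CellTiter-Glo luminescence (30 min, room temperature) in the same p53RE-bla plates. These plates had been exposed to compounds for 16 h at 37 C.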

Test [19] is described as follows: qHTS assay to test for compound auto fluorescence at 535 nm (green) in HEK293 cell free culture (AID 720682). Summed up:
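Read-out: 485/535 nm fluorescence intensity, calibrated against fluorescein. Medium only (DMEM + 10% FBS, no cells); test compound or DMSO vehicle added by pintool before plate reading.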
% is set by controls: 0 for no effect and ±100 for the full control effect.

Chain of Glucocorticoid receptor (Homo sapiens) (P04150 whole entry, looked up): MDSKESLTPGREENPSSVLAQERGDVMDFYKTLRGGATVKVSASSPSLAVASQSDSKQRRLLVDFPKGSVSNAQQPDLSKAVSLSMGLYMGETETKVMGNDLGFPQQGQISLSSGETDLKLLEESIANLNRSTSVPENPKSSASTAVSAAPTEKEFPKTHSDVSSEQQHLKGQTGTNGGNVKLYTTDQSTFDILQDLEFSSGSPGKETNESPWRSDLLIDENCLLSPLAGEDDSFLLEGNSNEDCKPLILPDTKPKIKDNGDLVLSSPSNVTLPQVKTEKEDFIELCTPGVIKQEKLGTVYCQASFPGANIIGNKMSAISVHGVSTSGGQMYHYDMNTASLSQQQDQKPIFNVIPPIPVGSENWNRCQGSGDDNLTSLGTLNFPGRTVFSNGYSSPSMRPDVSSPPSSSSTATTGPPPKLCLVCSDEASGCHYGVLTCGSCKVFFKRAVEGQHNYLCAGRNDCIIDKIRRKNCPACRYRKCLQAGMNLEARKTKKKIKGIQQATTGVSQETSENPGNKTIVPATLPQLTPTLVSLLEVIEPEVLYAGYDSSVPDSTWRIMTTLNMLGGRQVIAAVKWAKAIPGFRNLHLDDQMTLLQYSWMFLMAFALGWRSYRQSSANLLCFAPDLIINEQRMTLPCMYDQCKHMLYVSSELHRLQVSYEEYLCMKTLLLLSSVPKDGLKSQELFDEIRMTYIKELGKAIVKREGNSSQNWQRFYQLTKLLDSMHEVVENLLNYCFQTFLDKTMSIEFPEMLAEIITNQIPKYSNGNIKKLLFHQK

`Cc1cccc(CN2CCN(C(c3ccccc3)c3ccc(Cl)cc3)CC2)c1` (stereo not drawn): the Potency result in test [1], in test [2], in [3], in test [4], in test [16] and in test [17] was “inactive” throughout. For the same molecule, the fluorescence, relative to Rose Bengal in test [5] is -0.676% [at 18.6 µM]. The fluorescence, % of fluorescein control is 0.0228% [at 18.6 µM] in test [6] and -0.0169% [at 18.6 µM] in test [14]. In addition, the fluorescence, % of triamterene in [7] was 0.0825% [at 18.6 µM]. Besides, the fluorescence, % of fluorescent control in [8] is 0.431% [at 18.6 µM]; in test [10], -0.0116% [at 18.6 µM]; in [11], 0.0211% [at 18.6 µM]; in [13] it was -0.0261% [at 18.6 µM]; in [15], -0.0938% [at 18.6 µM]. The fluorescence, % of fluorescein in test [9] was 0.0512% [at 18.6 µM]. Besides, the fluorescence, % of Rose Bengal in [12] is 0.0634% [at 18.6 µM].

Take `CCCCCCCCCOC(=O)c1ccc(O)cc1`: the Potency result in [1], in test [5], in test [6], in [7], in [8] and in test [10] was “inactive” throughout. The Potency entry in test [11], in [12], in test [13], in test [14] and in test [15] was “inactive” in each case. Also, the Potency in test [18] was 60.3 µM (active); in [4], 4.27 µM (active). In addition, the molecule was classed as inactive in test [9] and in test [19].

For the molecule `CCN(Cc1cccnc1)C(=O)c1cccc(Cl)c1[C@]1(C)C(=O)N(Cc2ccc(OC)cc2OC)c2ccc(Cl)cc21`, the Potency entry in test [1], in test [3], in test [5], in test [6], in test [7] and in test [8] was “inactive” in each case. Besides, the Potency entry in test [10], in [11], in [12], in test [13], in [14] and in test [15] was “inactive” in each case. The Potency in test [2] was 9.05 µM (active); in test [4], 8.07 µM (active). Besides, the outcome in test [9] and in [19] was inactive.

In the case of `CSc1ccc2c(c1)C(N1CCN(C)CC1)Cc1ccccc1S2` (stereo not drawn), the Potency result in [1], in [3], in test [5], in test [6], in [7] and in [8] was “inactive” throughout. For the same molecule, the Potency entry in test [10], in [11], in test [12], in test [13], in test [14] and in test [15] was “inactive” each time. In addition, the molecule was called inactive in [9] and in test [19].

For `CCCCCCCCCCCCc1ccc(O)cc1`, the Potency result in test [1], in test [3], in test [5], in test [6], in test [7] and in test [8] was “inactive” in each case. In addition, the Potency entry in [10], in test [11], in test [12], in test [13], in test [14] and in test [15] was “inactive” in each case. In addition, the figures for the Potency in test [18] and in [4] were 24.3 µM (active) and 2.73 µM (active), respectively. For the same molecule, the result in test [9] and in test [19] was inactive.

Turning to `O=C1CCCCCN1SSN1CCCCCC1=O`, the Potency result in test [1], in [18], in test [3], in test [5], in test [6] and in [7] was “inactive” throughout. Further, the Potency entry in test [8], in test [10], in test [11], in [12], in test [13] and in test [14] was “inactive” throughout. Moreover, the Potency entry in [15] was “inactive”. Also, the molecule was classed as inactive in [9] and in [19].

Consider `C/C=C1/C(=O)C[C@H]2[C@@H]3CCC4=CC(=O)CC[C@]4(C)[C@H]3CC[C@]12C`, for which the Potency entry in [1], in test [2], in test [3], in test [4], in [5] and in test [7] was “inactive” each time. In addition, the Potency entry in test [8], in test [10], in test [11], in [12], in [13] and in test [14] was “inactive” throughout. For the same molecule, the Potency entry in [15] is “inactive”. Also, the result in test [9] and in test [19] was inactive.
